# Screening data as filed in PubChem BioAssay.
# Only some compounds are listed: those with a hit (about 2.6% of all), similar ones and a draw of the others.
# 697 NFkB inh: lowers PMA/ionomycin-induced NF-kB signal in 697 B cells; 697 B-cell NF-kB luciferase reporter, 16 h; actives 0.33% (n = 330,000); inhibition, % at 4 µM; in the data active means inhibition above about 35%
# H9c2 TAG inh: inhibitors of triacylglycerol accumulation; H9c2 cells, Nile Red lipid (TAG) fluorescence; cells loaded with 200 µM oleic acid; inhibition, % at 12.5 µM; actives 0.66% (n = 230,000);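 active means pattern-corrected inhibition of lipid staining of at least 50% with the nuclear-stain viability signal not falling by more than 50%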;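 further: 0% = DMSO wells and 100% = triacsin C control wells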
# NR2F2 inh: blocks human COUP-TFII nuclear receptor. AID 686940. HEK293T NGFI-A luciferase reporter, luminescence. actives 0.7% (n = 370,000). inhibition, % at 8.6 µM. P24468;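 active means inhibition above a per-plate cutoff, mean inhibition of test wells between control levels plus 3 SD, cut at about 38% in these data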;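 further: cells cotransfected with COUP-TFII expression vector driving the NGFI-A reporter; 0% = median of COUP-TF2 test wells and 100% = reporter-only cells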
# Target sequence (P24468 whole entry, looked up): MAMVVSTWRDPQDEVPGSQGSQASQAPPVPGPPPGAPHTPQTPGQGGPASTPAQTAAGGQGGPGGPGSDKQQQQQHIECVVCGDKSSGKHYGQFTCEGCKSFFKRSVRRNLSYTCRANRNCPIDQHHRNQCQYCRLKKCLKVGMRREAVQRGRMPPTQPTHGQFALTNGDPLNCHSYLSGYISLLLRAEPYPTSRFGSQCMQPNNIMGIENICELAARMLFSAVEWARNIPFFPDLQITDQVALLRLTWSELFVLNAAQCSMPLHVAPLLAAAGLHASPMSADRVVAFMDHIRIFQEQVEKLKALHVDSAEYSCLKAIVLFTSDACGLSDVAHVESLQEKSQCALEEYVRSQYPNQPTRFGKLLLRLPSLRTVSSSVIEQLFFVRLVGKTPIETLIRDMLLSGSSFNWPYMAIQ
# H9c2 protect: myocardial damage modulation in H9c2 cells. actives 0.63% (n = 360,000). protection from H2O2 cell death, % at 20 µM. H9c2 cardiomyocytes, H2O2 injury protection, ATPLite, 2 h;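 active means compounds giving at least 50% protection of heart cells from peroxide-induced death in the single-dose screen, raw or plate-pattern-corrected value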;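 further: 0% = DMSO wells with peroxide and 100% = DMSO wells without peroxide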
# Gli-Sufu antag: blocks Gli-Sufu signaling in a luciferase reporter; Sufu-KO-LIGHT fibroblasts, Gli luciferase reporter luminescence; inhibition, % at 5 µM; actives 0.74% (n = 340,000); AID 588413;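 active means inhibition above about 55%, limit read from the data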;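 further: 0% = DMSO-treated cells and 100% = wells with medium but no cells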
# Jurkat NFkB inh: inhibitors of the PMA/ionomycin-induced NF-kB reporter in Jurkat cells | inhibition, % at 4 µM | actives 0.53% (n = 330,000) | PMA/ionomycin-induced NF-kB luciferase reporter, luminescence; in the data active means inhibition above about 50%
# Gli-Sufu confirm: Gli-SUFU antagonism confirmation, single concentration | shares compounds with Gli-Sufu antag | Sufu-KO-LIGHT cells, Gli luciferase reporter, luminescence | inhibition, % at 5 µM | actives 40% (n = 2,500);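 active means mean inhibition at 5 µM reaching about 45%, limit read from the data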;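 further: plate controls were DMSO-treated cells for no effect and wells lacking cells for full effect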
# SufuKO cytotox: cytotoxic in Gli-SUFU antagonist counter-screen | Sufu-KO-LIGHT cells cytotoxicity, ATP luminescence | actives 32% (n = 2,500) | shares compounds with Gli-Sufu antag | cytotoxicity, % at 5 µM;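 active means mean cytotoxicity at 5 µM above about 25%, limit read from the data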;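 further: cells exposed to compound overnight for roughly 16 to 18 hours; plate controls were DMSO wells with cells for no effect and medium without cells for full effect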
# Wnt3a cs: counter-screen for Gli-SUFU antagonists: Wnt3a reporter inhibition. inhibition, % at 6.25 µM. AID 651995. Wnt-LIGHT cells, Wnt3a-driven luciferase reporter, luminescence. shares compounds with Gli-Sufu antag. actives 20% (n = 2,500);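 active means mean inhibition above about 25%, limit read from the data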
# Starred values were filed as active, the others as inactive; / = not tested or not shown.
SMILES,697 NFkB inh,H9c2 TAG inh,NR2F2 inh,H9c2 protect,Gli-Sufu antag,Jurkat NFkB inh,Gli-Sufu confirm,SufuKO cytotox,Wnt3a cs
CC(=O)c1ccc(NC(=O)CSC(C)C)cc1,-24,/,-19,4,99*,-31,-1,28*,-34
O=C(Cc1cccs1)Nc1cccc(-c2nc3ccccc3o2)c1,-21,4,3,-12,99*,-8,20,14,-6
Cc1cc(N2CCNC[C@H]2C)ccc1N1C[C@@H](C)O[C@@H](C)C1,/,/,23,/,/,/,/,/,/
O=S(=O)(c1ccc2ccccc2c1)N1CCN(C(=S)Nc2ccc(F)c(Cl)c2)CC1,5,/,7,-6,99*,6,15,4,-4
O=c1cc(CSc2nnc(Nc3ccccc3)s2)nc2sccn12,-5,/,12,32,55,-9,19,18,-9
O=C(Nc1ccncc1)c1ccc2c(c1)OCCO2,-7,-15,-15,-28,-12,-14,/,/,/
CC(=O)c1cccc(OC(=O)c2ccccc2)c1,/,-5,5,1,7,/,/,/,/
Cc1noc(C)c1S(=O)(=O)N1CCCc2nc(-c3ccc(F)cc3)ccc21,/,/,17,/,/,/,/,/,/
COc1ccc(N2CCn3c2nc2c3c(=O)n(CCCc3ccccc3)c(=O)n2C)c(OC)c1,-32,/,12,-4,51,49,55*,35*,5
CCCCCCC(=O)n1ccc2ccc(-c3ccc4ccn(Cc5ccc(OC)cc5)c4c3)cc21,/,/,-18,/,/,/,/,/,/
O=C(O)Cc1csc(Nc2cccc(Cl)c2)n1,3,-8,-9,-1,69*,-8,13,20,-31
CCCC[n+]1c2ccccc2cc2ccccc21,4,/,26,-8,15,2,/,/,/
CN(C)S(=O)(=O)c1ccc2nnn(O)c2c1,13,-11,4,5,59*,-1,15,2,19
CCOC(=O)N1CCN(C(=O)c2ccc(Cn3c(=S)[nH]c4cc5c(cc4c3=O)OCO5)cc2)CC1,-10,-25,2,2,2,22,/,/,/
COCCNc1nc2c(c(=O)n(C)c(=O)n2C)n1Cc1cccc(C(F)(F)F)c1,-10,-35,9,-31,68*,12,71*,29*,28*
CC1=C[C@@H]2[C@H]3C(=O)N(Cc4ccccc4)C(=O)[C@H]3[C@@H]1[C@@H]1O[C@@]3(C(=O)N(C)c4ccccc43)C3=C(CCCC3=O)N21,/,/,-28,/,/,/,/,/,/
O=C(CN(C(=O)c1csnn1)c1ccc(Cl)cc1)NCc1ccc2c(c1)OCO2,-6,/,22,-3,53,-10,2,5,-12
O=C(O)c1ccccc1NS(=O)(=O)c1cccc(NS(=O)(=O)c2cc(Br)ccc2Br)c1,11,8,-4,4,-3,11,/,/,/
Cc1cc(/C=C2/SC(=S)N(c3ccc([N+](=O)[O-])cc3)C2=O)c(C)n1-c1cccnc1,22,-25,11,-30,81*,45,82*,20,-8
C/C(=N/NC(=O)c1nnn(-c2nonc2N)c1-c1ccccc1)c1ccc2c(c1)OCO2,7,/,-2,1,51,-6,24,2,4
Cc1cccc(C)c1OCc1cc(C(=O)N2CCC(c3ccncc3)CC2)no1,-135,/,26,-19,-6,-28,/,/,/
Nc1ccc(C(=O)N/N=C\c2cc(N=Nc3cccc4ccccc34)ccc2O)cc1,-57,56*,2,49,67*,7,65*,40*,59*
CCN1CCc2c(sc(NC(=O)c3cc4ccccc4cc3OC)c2C(N)=O)C1,-111,28,-5,-16,69*,2,20,18,-48
COC[C@@H](O)[C@H]1OCc2cccc(OC)c2[C@@H]1/C=C/c1ccccc1,/,/,6,/,/,/,/,/,/
Cc1ccc(NC(=O)c2ccccc2O)cc1,-213,-8,-48,-26,2,-97,/,/,/
SMILES,697 NFkB inh,H9c2 TAG inh,NR2F2 inh,H9c2 protect,Gli-Sufu antag,Jurkat NFkB inh,Gli-Sufu confirm,SufuKO cytotox,Wnt3a cs
O=C(Nc1cccc(Cl)c1)c1ccc(F)c(S(=O)(=O)NCc2ccc3c(c2)OCO3)c1,0,-6,10,-4,89*,5,12,-1,-11
CCOc1ccc2nc(N3CCCC(C(=O)NCCCN4CCCCC4)C3)sc2c1 (stereo not drawn),-29,/,-21,-3,65*,-27,20,11,-212
Cc1[nH]c2ccccc2c1C(=O)CSc1nc2cc(S(=O)(=O)N3CCCCC3)ccc2o1,-20,33,19,-11,55*,18,42,13,23
Cc1ccc(/C=N/Nc2nncc(-c3ccccc3)n2)o1,-5,/,-32,23,-28,-39,/,/,/
Cc1cc2c(nc1C)CCCN2S(=O)(=O)c1ccc(C(F)(F)F)cc1,/,/,7,/,/,/,/,/,/
CCCNc1nc2c(c(=O)n(C)c(=O)n2C)n1Cc1cccc(C)c1,-9,/,29,-13,65*,28,59*,20,31*
CC[N+](C)(CC)CCC(c1ccccc1)C1CCCCC1 (stereo not drawn),5,/,8,-9,56*,1,50*,18,-19
O=C(OCC#CCSc1nnc(-c2cc3ccccc3cc2O)o1)c1ccc(F)cc1,/,/,-4,/,/,/,/,/,/
Cc1cc(C)n(C(C)CC(=O)Nc2ccc(-c3ccno3)cc2)n1 (stereo not drawn),-27,/,-12,0,56*,1,16,-1,-16
COc1ccc2cc(C(=O)NCc3ccccc3)[nH]c2c1,3,/,14,-4,51,-38,31,11,-59
C[C@@H]1CN([C@@H](C)CO)C(=O)CCCn2cc(nn2)CO[C@H]1CN(C)C(=O)Nc1ccc(C(F)(F)F)cc1,/,/,1,/,/,/,/,/,/
O=C(CN1CCOCCOCCOCCOCC1)Nc1ccccc1,3,/,-23,4,96*,-22,20,8,-32
C=CCN1[C@H](Cc2ccccc2)COc2cc(N3CCSCC3)ccc2S1(=O)=O,/,/,20,/,/,/,/,/,/
O=C(NCc1ccccc1)C(=O)NCC1OCCCN1S(=O)(=O)c1cccs1 (stereo not drawn),-4,/,1,0,-9,9,/,/,/
Cc1cc(C(=O)COC(=O)c2cccc(O)c2)c(C)n1C1CC1,-35,-3,2,-16,99*,-134,7,33*,64*
CN(C)c1nc(-c2ccccc2)nc(-c2ccc(Cl)cc2)c1C#N,-54,19,-8,-8,-77,-16,/,/,/
COc1ccccc1CCNC(=O)c1ccc(C)o1,-4,/,6,-3,57*,-23,4,25,-1
